Experimental findings from PubChem BioAssay AID463195 (Sanford-Burnham Center for Chemical Genomics, 2010) are described below.

The campaign covered roughly 330,000 compounds. About 4,600 (1.4%) were called active. The sample holds actives, similar compounds and a random draw of the others, so the mix is not that of the screen. A number with no mark means an inactive call.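 The calls were made as follows: active = inhibition of 40% or more at the single tested concentration; inactive = the rest.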

In general, inhibition refers to the drop in the measured response relative to a control, in per cent.

A short description of this assay: growth inhibitors of isogenic TIM10 control yeast, primary screen, counter-screen for tim10-1 yeast inhibitor project, luminescence, uHTS (AID 463195).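 Also: wild-type TIM10 isogenic control strain grown at permissive 25 °C; 0% = DMSO yeast wells and 100% = minimal medium wells without yeast.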 Particulars: S. cerevisiae TIM10 strain growth, BacTiter-Glo luminescence, 24 h; at 10 µM; active compounds read high. On the technique in general: A counterscreen serves to expose hits that act by an unwanted route or on another target.
As for `Cc1ccc(NC(=O)CSc2sc3c(O)cc(=O)[nH]c3c2C#N)cc1C`, the inhibition was -6.33%.

Consider `Cc1ccc(F)cc1NC(=O)N1CCCN(c2ccc(C(F)(F)F)cn2)CC1`, for which the inhibition was 21.2%. For the compound `O=C(NCc1cccnc1)c1cnc2ccccc2n1`, the inhibition is 3.89%. Take `CC1(C)C(C=C(Cl)Cl)C1C(=O)N(Cc1ccc(Cl)cc1)C1CCS(=O)(=O)C1` (stereo not drawn): the inhibition was 17.4%.

`COc1ccc(CNC(=O)/C(C#N)=C/c2cccc(OC)c2OC)cc1`: the inhibition is 70.4% (active). Take `Cc1cccc(-n2ncc3c(=O)[nH]c(SCC(=O)Nc4cc(C)on4)nc32)c1`: the inhibition is -12.1%. The figure for `O=S(=O)(NN=C1CCCCCCC1)c1ccc(Br)cc1` is 17.3%; for `O=C1OCCN1C(=O)[C@H]1[C@H](c2ccccc2)C(c2ccc(F)cc2)=NN1c1ccccc1` it is 13.6%.

Consider `CCN(CC)S(=O)(=O)c1ccc(-c2cn3ccc(C)cc3n2)cc1`, for which the inhibition is 11.7%.

As to `Cc1cccc(C2=N/C(=C/c3cccs3)C(=O)O2)c1`, the inhibition is 41.4% (active). As to `CCOc1cc(-c2cc(-c3ccc(NC(C)=O)cc3)nc(N)c2C#N)ccc1O`, the inhibition is -6.1%.

`O=C(Nc1cccc(O)c1)c1ccc(C(=O)c2ccccc2)o1`: the inhibition is 30.4%. Take `O=C(Nc1cc(S(=O)(=O)Nc2ccc(Cl)cc2)ccc1O)c1ccc(F)cc1F`: the inhibition was -2.9%. The figure for `COc1cc(SC)ccc1C(=O)NNC(=O)C1COc2ccccc2O1` (stereo not drawn) is -2.79%; for `O=C(Nc1cccnc1Cl)c1cc(-c2ccccc2O)on1` it is 3.29%. In the case of `O=C(ON=C1CCN(S(=O)(=O)c2ccccc2)CC1)c1ccc(Cl)cc1`, the inhibition is 48% (active). `FC(F)(F)c1cccc(NC(=S)Nc2cccc(Cl)c2)c1`: the inhibition was 50.8% (active). The figure for `C/C=C/C(=O)OCC(=O)Nc1ccc(F)cc1Cl` is -3.48%; for `COc1ccc(CNC(=O)c2ccc3oc(C(C)C)nc3c2)cc1` it is 2.31%; for `Cc1cc(C)cc(NC(=O)Cn2cnc3c(nnn3Cc3ccc(F)cc3)c2=O)c1` it is -9.34%. As for `CC[C@]12c3[nH]c4cc(CCC(=O)N(C)C)ccc4c3CCN1C(=O)[C@@H](CC(=O)NCc1ccco1)C[C@@H]2C(=O)N1CCN(C(=O)c2ccco2)CC1`, the inhibition was 12.2%. Take `Cc1ccc(/C=N/NC(=O)c2cc3ccccc3cc2O)o1`: the inhibition was 16.7%. With `O=C1OC[C@@H]2CCCN2C(=O)[C@H](CC(=O)N(CCO)Cc2ccccc2)C/C=C\CC[C@@H]1Cc1ccc(F)cc1` the figure was 1.13%. `Cc1nc2sc(C(=O)c3ccccc3)c(N)c2c2c1CCCC2`: the inhibition is 41.5% (active). `CC1CCN(C(=O)c2cc3nc(C4CC4)cc(C(F)(F)F)n3n2)CC1`: the inhibition is 16.4%.

With `COc1cc(/C=N/n2c(C)n[nH]c2=S)ccc1OCc1ccccc1`, the inhibition is 8.61%. With `Cc1ccc(-c2noc(CCC(=O)Nc3ccccc3N3CCN(C)CC3)n2)cc1` the figure was 10.4%.

As to `COc1cc2c(cc1NC(=O)COC(=O)/C=C/c1ccccc1)oc1ccccc12`, the inhibition is -21.9%. With `O=C(N/N=C/c1cccnc1)c1ccc(NC(=O)c2ccc(F)cc2)cc1`, the inhibition was -13.1%. In the case of `COc1ccc(NC(=O)/C(C#N)=C\c2cc(OC)c(OCc3ccc(C(=O)O)cc3)cc2Br)cc1`, the inhibition was 26.4%.

Consider `Cc1noc(C)c1S(=O)(=O)Nc1cc(C(F)(F)F)ccc1N1CCOCC1`, for which the inhibition was 14.8%. For the compound `O=S(=O)(NC1CC1)c1ccc2c3c(cccc13)CC2`, the inhibition is 18.4%.

For `Cc1cc(C)c2nc(-c3cccnc3)cc(C(=O)Nc3ccc(S(=O)(=O)Nc4onc(C)c4C)cc3)c2c1`, the inhibition is -10%. Consider `COc1ccc(Nc2cc(C)nc(-n3nc(C)cc3C)n2)cc1`, for which the inhibition is 42.6% (active). As to `Cc1cc(C)c(CN2CCN(C(=O)Cn3ccc(NC(=O)OCc4ccccc4)nc3=O)CC2)c(C)c1`, the inhibition was 14.5%.

As to `CCNC(=S)N(CCc1c(C)[nH]c2ccc(C)cc12)Cc1ccco1`, the inhibition was 41.2% (active). On to `COc1ccc(S(=O)(=O)N2CCN(C(=O)NC3CCCCC3)CC2)cc1`, for which the inhibition is -5.18%. Consider `CN(C)CCN(C(=O)CN1C(=O)c2ccccc2C1=O)c1nc2cc3c(cc2s1)OCCO3`, for which the inhibition was -5.86%. Turning to `Cc1cc[n+](-c2[nH]c(=O)sc2/C=N/NC(=O)c2ccccc2[O-])cc1C`, the inhibition is 2.83%. For the compound `CC(=O)N1CCN(CC(=O)Nc2ccc(C)c(F)c2)CC1`, the inhibition was -1.66%.

As to `CC1CN(C(=S)Nc2ccc(S(N)(=O)=O)cc2)CC(C)O1` (stereo not drawn), the inhibition is 2.19%. With `CCCC(C(=O)N1CCOCC1)N1C(=O)C2C3C=CC(C3)C2C1=O` (stereo not drawn), the inhibition was -10.3%. With `Cc1ccc(/C=C/C(=O)OCC(=O)NCc2ccc(Cl)cc2)o1` the figure was -3.46%; with `CCc1ccc(OCC(=O)NCC(c2ccc(Cl)cc2)N2CCCCC2)cc1` (stereo not drawn), 42.7% (active).

In the case of `CCn1c(/C=C/c2ccc([N+](=O)[O-])o2)nc2ccccc2c1=O`, the inhibition is 49.9% (active). Consider `COc1ccc(C(=O)Nc2ccccc2C(=O)N2CCN(c3ccccc3)CC2)cc1`, for which the inhibition is 14.5%. With `Cc1cccc(NC(=O)CCn2c(=O)oc3ccccc32)c1` the figure was -10%; with `COc1ccc(Oc2cn[nH]c2-c2ccc(OC)cc2O)cc1`, 45.7% (active).

In the case of `CCOc1ccc(S(=O)(=O)NCCC(=O)N2CCCCCCC2)cc1`, the inhibition is -3.91%. For the compound `O=C1/C(=C/c2cccs2)CCC1C1CCCC1` (stereo not drawn), the inhibition is -11.5%. With `CC(=O)Nc1ccc(/C=C/C(=O)c2ccccc2)cc1` the figure was 26.1%; with `CCOC(=O)CNC(=O)CSc1ncccc1-c1nc2ccccc2[nH]1`, 97.9% (active); with `COc1ccccc1N1CCN(C(=O)C2Cc3ccccc3CN2C(=O)c2ccco2)CC1` (stereo not drawn), 22%. For `CN(C)CCN(C(=O)C1CCCCC1)c1nc2cc3c(cc2s1)OCO3`, the inhibition was 11.6%. Turning to `Cc1onc(-c2ccccc2Cl)c1C(=O)OCC(=O)c1ccccc1`, the inhibition was 23.4%. `COc1cc(Br)cc(/C=N/c2ncn[nH]2)c1O`: the inhibition was 48.7% (active). On to `CC(CC(=O)Nc1ccccc1)n1ccnc1` (stereo not drawn), for which the inhibition is -0.308%. Consider `CC1=C(C)CC(C(=O)NNC(=O)c2csc3c2CCC(C(C)(C)C)C3)C(C(=O)O)C1` (stereo not drawn), for which the inhibition was 5.91%.
